Where “and” joins values, the source holds several entries; their conditions need not be identical. Equal entries are not always repeated. Calls of active or inactive are those of the source. The call rests on the fitted dose curve.
target: Glucocorticoid receptor (Homo sapiens) (UniProt P04150); test: GR-EFC Redistribution (AID 451); conditions: CHO-K1 GR-EFC translocation, beta-gal luminescence, 2 h
From the text: NIH Molecular Libraries Screening Centers Network [MLSCN]
NIH Chemical Genomics Center [NCGC]
The glucocorticoid receptor (GR) is a cytoplasmic receptor that belongs to the nuclear receptor family of ligand-dependent transcription factors. Upon glucocorticoid binding to its receptor, the glucocorticoid-GR complex translocates into the nucleus, where it binds as a dimer to specific DNA sequences (glucocorticoid response elements), enhancing or suppressing transcription of a wide variety of glucocorticoid-responsive genes. In addition to their important roles in normal physiology and metabolism, glucocorticoids are administered exogenously as treatments for a wide variety of allergic, autoimmune, and neoplastic conditions. Identification of compounds that modulate aspects of GR signalling would be useful in dissecting glucocorticoid response pathways as well as developing GR modulators with more targeted clinical effects.
Traditionally, GR modulators have been identified using receptor binding or direct transactivation assays. However, assays for glucocorticoid-dependent nuclear translocation can also be used to screen for compounds affecting GR signaling.
Immunocytochemical staining has been used to assay for GR translocation, but is not suitable for high throughout screening due to the multiple reagent addition and wash steps required. Recently, a novel cell-based GR assay in Enzyme Fragment Complementation (EFC) format was developed by DiscoveRx (Fremont, CA). The assay uses EFC of b-galactosidase (b-gal) as an indicator of GR-translocation in engineered CHO-K1 biosensor cells. The enzyme acceptor (EA) fragment of b-gal resides in the nucleus , as designed through the use of a proprietary set of sequence additions and modifications. The small peptide enzyme donor (ED) fragment of b-gal is fused directly to the C-terminus of GR, and is localized in the cytoplasm is the absence of receptor signaling. Upon binding to a GR ligand, the complex translocates to the nucleus, where intact enzyme activity is restored by complementation and b-gal activity is detected. We optimized this GR-EFC assay in homogenous 1536-well plate assay format for high throughput screening.
NCGC Assay Protocol Summary:
CHO-K1 cells stably expressing NLS-enzyme acceptor fragment (EA) of b-gal and GR-enzyme donor (ED) fragment of b-gal were maintained in F12 medium (Invitrogen, Carlsbad, CA) at 37 Celsius degrees under a humidified atmosphere containing 5% CO2 and 95% air. The medium contained 10% FBS, 2 mM L-glutamine, 50 U/ml penicillin 50 ug/ml streptomycin, and 250 ug/ml hygromycin and 500 ug/ml G418 (Invitrogen).
GR-translocation was measured beta-gal enzyme activity using the PathHunter Detection Kit containing cell membrane permeablizing reagent and beta-gal substrate (DiscoveRx, Fremont, CA). All compounds were screened as titrations from 0.6 nM to 46 uM final concentration. The assay was performed in 1536-well format as follows:
5 uL cell suspension (1,000 cells)/well
Incubation at 37 Celsius degrees for two hours
1.25 uL 1X detection buffer from the kit supplied by DiscoveRx
Incubation at room temperature for one hour
Read plate in luminescence mode in ViewLux plate reader (PerkinElmer)
Keywords: NIH Roadmap, MLSCN, MLI, MLSMR, GR-EFC, GREFC, qHTS, NCGC
Potency means the concentration at half of the fitted maximal effect.

Chain of Glucocorticoid receptor (Homo sapiens) (P04150 whole entry, looked up): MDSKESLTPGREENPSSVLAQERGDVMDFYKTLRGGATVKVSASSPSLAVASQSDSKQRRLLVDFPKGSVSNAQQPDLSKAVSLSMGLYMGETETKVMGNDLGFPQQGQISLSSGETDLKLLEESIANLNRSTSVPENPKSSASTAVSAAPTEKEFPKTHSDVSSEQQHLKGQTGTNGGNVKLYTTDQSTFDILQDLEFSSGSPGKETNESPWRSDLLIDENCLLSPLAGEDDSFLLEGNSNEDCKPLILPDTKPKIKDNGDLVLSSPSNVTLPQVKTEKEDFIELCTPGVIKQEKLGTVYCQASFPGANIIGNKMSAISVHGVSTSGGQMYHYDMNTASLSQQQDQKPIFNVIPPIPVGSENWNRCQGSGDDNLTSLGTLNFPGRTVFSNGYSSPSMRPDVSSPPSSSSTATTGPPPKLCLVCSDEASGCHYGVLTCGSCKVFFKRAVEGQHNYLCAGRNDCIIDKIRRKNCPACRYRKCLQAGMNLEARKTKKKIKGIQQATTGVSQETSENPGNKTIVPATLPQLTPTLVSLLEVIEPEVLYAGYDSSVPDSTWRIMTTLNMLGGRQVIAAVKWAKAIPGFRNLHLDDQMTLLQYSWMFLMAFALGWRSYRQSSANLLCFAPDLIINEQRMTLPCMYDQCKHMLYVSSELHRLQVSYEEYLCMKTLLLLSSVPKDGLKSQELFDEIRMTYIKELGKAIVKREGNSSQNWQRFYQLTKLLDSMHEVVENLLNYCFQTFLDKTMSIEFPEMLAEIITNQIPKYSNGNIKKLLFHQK

Structure (SMILES)	Potency
C[C@H](N)[C@@H](O)c1ccccc1	> 20.6 µM (inactive)
C[N+]1=Cc2cc3c(cc2CC1)OCO3	> 46 µM (inactive)
O=C(c1ccco1)N1CCC[C@@]2(CCN(Cc3ccncc3)C2)C1	> 46 µM (inactive)
C/C=C1\C[N@@+]2(C)CC[C@@]34C(=C(C=O)[C@H]1C[C@H]32)Nc1ccccc14	> 20.6 µM (inactive)
CN1CCC2(CC1)CCN(C(=O)c1ccco1)CC2	> 46 µM (inactive)
C[C@H]1OC[C@@H](C[N+](C)(C)C)O1	> 46 µM (inactive)
c1cnc(N2CC3(CCNCC3)C2)nc1	> 46 µM (inactive)
N#Cc1ccc(CN2CCCC3(CCN(C(=O)Oc4ccccc4)CC3)C2)cc1	> 46 µM (inactive)
CCN1C[C@@]2(COC)CC[C@H](O)[C@@]34[C@@H]2C[C@@H]([C@@H]13)[C@]1(O)C[C@@H](OC)C2C[C@H]4[C@H]1[C@H]2OC(C)=O	> 20.6 µM (inactive)
COC1=CC(=O)O[C@@H](/C=C\c2ccccc2)C1	> 20.6 µM (inactive)
CC(C)CN1CC[C@@]2(CCCN(C(=O)c3ccncc3)C2)C1	> 46 µM (inactive)
CC(C)CN1CC[C@@]2(CCCN(C(=O)Oc3ccccc3)C2)C1	> 46 µM (inactive)
CS(=O)(=O)N1CCC2(CC1)CN(Cc1ccncc1)C2	> 46 µM (inactive)
c1cncc([C@H]2CCCCN2)c1	> 46 µM (inactive)
C[N+]1(C)[C@@H]2CC[C@H]1CC(OC(=O)[C@@H](CO)c1ccccc1)C2 (stereo not given in full)	> 46 µM (inactive) and > 20.6 µM (inactive)
c1ccc(CN2CC[C@@]3(CCCNC3)C2)cc1	> 46 µM (inactive)
CN1CCCC2(CCN(C(=O)c3ccco3)CC2)C1	> 46 µM (inactive)
c1csc(CN2CCC3(CCNCC3)CC2)n1	> 46 µM (inactive)
O=C(Oc1ccccc1)N1CCC2(CC1)CN(C(c1ccccc1)c1ccccc1)C2	> 46 µM (inactive)
CN1C(=O)CCS(=O)(=O)[C@@H]1c1ccc(Cl)cc1	> 20.6 µM (inactive)

Structure (SMILES)	Potency
O=C(Oc1ccccc1)N1CCC2(CCN(Cc3ccccc3)CC2)CC1	> 46 µM (inactive)
COc1cc2c(cc1O)[C@H]1Cc3ccc(OC)c(O)c3CN1CC2	> 20.6 µM (inactive)
CC(C)CN1CCCC2(CCN(C(=O)Oc3ccccc3)CC2)C1	> 46 µM (inactive)
CN1[C@@H](C[C@@H](O)c2ccccc2)CCC[C@@H]1C[C@H](O)c1ccccc1	> 20.6 µM (inactive)
O=C1C=C2C=C[C@H]3C[C@@]2(O1)[C@H]1CCCCN31	> 20.6 µM (inactive) and > 46 µM (inactive)
C[C@H](NC(C)(C)C)C(=O)c1cccc(Cl)c1	> 46 µM (inactive) and > 20.6 µM (inactive)
COc1ccc(C[C@H]2c3cc(OC)c(OC)cc3CCN2C)cc1OC	> 20.6 µM (inactive) and > 46 µM (inactive)
N#Cc1ccc(CN2CCC3(CC2)CCN(C(=O)Oc2ccccc2)CC3)cc1	> 46 µM (inactive)
N#Cc1ccc(CN2CC[C@@]3(CCCN(C(=O)Oc4ccccc4)C3)C2)cc1	> 46 µM (inactive)
NCC#Cc1ccccc1	> 46 µM (inactive)
COc1ccc(NC(=O)N2CC3(CCN(C(=O)Oc4ccccc4)CC3)C2)cc1	> 46 µM (inactive)
c1ccc(N2CCC3(CCNCC3)CC2)cc1	> 46 µM (inactive)
O=C(Oc1ccccc1)N1CCC2(CCCN(C(c3ccccc3)c3ccccc3)C2)CC1	> 46 µM (inactive)
C[C@@H]1O[C@H](O[C@@H]2C=C3CC[C@H]4[C@@H](CC[C@]5(C)[C@@H](c6ccc(=O)oc6)CC[C@]45O)[C@@]3(C)CC2)[C@@H](O)[C@H](O)[C@@H]1O	> 20.6 µM (inactive)
O=C(O)C1=CCCN(CCOC(c2ccc(C(F)(F)F)cc2)c2ccc(C(F)(F)F)cc2)C1	> 46 µM (inactive)
CCNC[C@H](O)c1cccc(O)c1	> 20.6 µM (inactive)
O=C(c1ccco1)N1CCC2(CC1)CN(Cc1ccncc1)C2	> 46 µM (inactive)
CC(C)C[C@H]1C(=O)N2CCC[C@@H]2[C@@]2(O)O[C@](NC(=O)[C@@H]3C=C4c5cccc6[nH]cc(c56)C[C@@H]4N(C)C3)(C(C)C)C(=O)N12	> 20.6 µM (inactive)
c1ccc(N2CCCC3(CCNCC3)C2)nc1	> 46 µM (inactive)
CC(=O)N[C@@H]1CCSC1=O	> 20.6 µM (inactive)
